Source: PubChem BioAssay (Tox21)
Records with an inconclusive call do not appear. Active and inactive are the calls of the source. Unless noted, calls follow the shape of the dose curve; as a rule, active = well fitted curve in the direction sought with a large enough effect in the repeat runs; inconclusive = weak or mixed curves; inactive = no such curve, though single readings can be large; an effect the other way counts as inactive or inconclusive.

Columns and labels:
[1] = qHTS RealTime-Glo MT Cell Viability Assay in HEK293 cells - 0 hour (AID 1224880); also: top concentration of the series differs between compounds; nearly all actives have a fitted effect of over 45% in size
Summary of the method: (§1)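 HEK293 cells mixed with RealTime-Glo reagents (NanoLuc plus cell-permeant prosubstrate) at 600 cells/well, preincubated 5 h at 37 C/5% CO2, then given 23 nL compound in DMSO. Nonlytic luminescence from viable cells was read at 0, 8, 16, 24, 32 and 40 h.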

[2] = A CellTox Green Cytotoxicity Assay to monitor cytotoxicity in HEK293 cells - 32 hour (AID 1224881); also: nearly all actives have a fitted effect of over 40% in size
Summary of the method: (§2)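 HEK293 cells premixed with CellTox Green dye were seeded at 600 cells/well and left 5 h at 37 C/5% CO2 before pin transfer of 23 nL compound in DMSO. Fluorescence from dye bound to dead-cell DNA was read during 40 h treatment.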

[3] = A CellTox Green Cytotoxicity Assay to monitor cytotoxicity in HepG2 cells - 0 hour (AID 1224882); also: nearly all actives have a fitted effect of over 35% in size
Summary of the method: (§3)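 HepG2 cells were seeded together with the CellTox Green dye at 600 cells/well, left 5 h at 37 C/5% CO2, then given compounds in DMSO. Fluorescence from dye bound to dead-cell DNA was read repeatedly over 40 h of treatment at 37 C.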

[4] = A CellTox Green Cytotoxicity Assay to monitor cytotoxicity in HepG2 cells - 32 hour (AID 1224883); also: nearly all actives have a fitted effect of over 50% in size
Summary of the method: as §3

[5] = A CellTox Green Cytotoxicity Assay to monitor cytotoxicity in HEK293 cells - 8 hour (AID 1224884); also: nearly all actives have a fitted effect of over 35% in size
Summary of the method: as §2

[6] = qHTS RealTime-Glo MT Cell Viability Assay in HepG2 cells - 16 hour (AID 1224885); also: nearly all actives have a fitted effect of over 50% in size
Summary of the method: (§4)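 Cell number in HepG2 cultures estimated from NanoLuc luminescence generated by metabolic reduction of a prosubstrate by living cells. The homogeneous, nonlytic format allowed repeated reads at 0, 8, 16, 24, 32 and 40 h of compound exposure.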

[7] = qHTS RealTime-Glo MT Cell Viability Assay in HEK293 cells - 24 hour (AID 1224886); also: top concentration of the series differs between compounds; nearly all actives have a fitted effect of over 50% in size
Summary of the method: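 Homogeneous bioluminescent viability format in HEK293 cells (600 cells/well). Following 5 h at 37 C/5% CO2, 23 nL compound was pintooled; the signal was measured repeatedly during 40 h incubation.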

[8] = qHTS RealTime-Glo MT Cell Viability Assay in HEK293 cells - 8 hour (AID 1224887); also: top concentration of the series differs between compounds; nearly all actives have a fitted effect of over 50% in size
Summary of the method: as §1

[9] = A CellTox Green Cytotoxicity Assay to monitor cytotoxicity in HEK293 cells - 16 hour (AID 1224888); also: nearly all actives have a fitted effect of over 35% in size
Summary of the method: as §2

[10] = qHTS RealTime-Glo MT Cell Viability Assay in HepG2 cells - 0 hour (AID 1224889); also: nearly all actives have a fitted effect of over 50% in size
Summary of the method: as §4

[11] = A CellTox Green Cytotoxicity Assay to monitor cytotoxicity in HepG2 cells - 8 hour (AID 1224890); also: nearly all actives have a fitted effect of over 45% in size
Summary of the method: as §3

[12] = qHTS assay to identify small molecule antagonists of the estrogen receptor alpha (ER-alpha) signaling pathway using the BG1 cell line in the presence of 0.1 nM 17-beta-estradiol - cell viability counter screen (AID 1259241); also: nearly all actives have a fitted effect of over 40% in size
Summary of the method: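 VM7Luc4E2, 4,000 cells/well, phenol red-free medium + 10% charcoal-stripped FBS; 24 hr plating; cpd + 0.1 nM E2 final, 22 hr 37C/5% CO2; CellTiter-Fluor 30 min, fluorescence.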

[13] = qHTS assay to identify small molecule antagonists of the androgen receptor (AR) signaling pathway using the MDA cell line in the presence of 0.5 nM R1881 - cell viability counter screen (AID 1259242); also: nearly all actives have a fitted effect of over 45% in size
Summary of the method: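 MDA-kb2 cells (human breast carcinoma, stably carrying MMTV-luciferase reporter) were exposed to compounds with 0.5 nM R1881 (final) for 16 hr at 37C, 0% CO2; viability then read as live-cell protease fluorescence (CellTiter-Fluor, 30 min) in the same wells.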

[14] = target: Androgen receptor (Homo sapiens) (UniProt P10275); assay: qHTS assay to identify small molecule antagonists of the androgen receptor (AR) signaling pathway using the MDA cell line in the presence of 0.5 nM R1881 (AID 1259243); also: nearly all actives have a fitted effect of over 50% in size
Chain of Androgen receptor (Homo sapiens) (P10275 whole entry, looked up): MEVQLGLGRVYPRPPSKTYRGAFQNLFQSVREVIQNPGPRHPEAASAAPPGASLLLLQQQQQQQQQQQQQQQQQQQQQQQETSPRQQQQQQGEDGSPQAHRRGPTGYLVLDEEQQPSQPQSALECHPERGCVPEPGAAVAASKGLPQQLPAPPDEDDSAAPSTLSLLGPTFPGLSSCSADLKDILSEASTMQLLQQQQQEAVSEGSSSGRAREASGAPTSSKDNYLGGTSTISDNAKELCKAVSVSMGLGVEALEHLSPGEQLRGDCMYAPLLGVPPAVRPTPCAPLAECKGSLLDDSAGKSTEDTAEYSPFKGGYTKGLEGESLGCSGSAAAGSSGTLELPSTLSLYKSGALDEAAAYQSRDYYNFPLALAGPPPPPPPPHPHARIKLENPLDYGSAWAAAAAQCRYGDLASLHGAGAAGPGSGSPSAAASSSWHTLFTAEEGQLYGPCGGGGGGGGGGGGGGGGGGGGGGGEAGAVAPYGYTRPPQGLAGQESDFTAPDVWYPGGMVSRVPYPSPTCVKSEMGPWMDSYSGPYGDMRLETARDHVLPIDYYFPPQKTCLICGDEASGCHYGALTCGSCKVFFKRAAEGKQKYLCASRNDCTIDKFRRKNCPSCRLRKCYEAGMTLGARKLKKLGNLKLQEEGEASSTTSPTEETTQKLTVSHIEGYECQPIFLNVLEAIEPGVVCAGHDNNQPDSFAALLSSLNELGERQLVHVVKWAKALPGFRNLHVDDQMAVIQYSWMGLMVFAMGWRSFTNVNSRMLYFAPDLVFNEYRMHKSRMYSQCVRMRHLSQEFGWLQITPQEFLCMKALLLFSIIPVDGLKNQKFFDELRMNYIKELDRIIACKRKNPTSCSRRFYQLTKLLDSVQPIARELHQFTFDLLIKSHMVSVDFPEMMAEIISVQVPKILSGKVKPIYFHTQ
Summary of the method: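 MDA-kb2 human breast carcinoma cells carrying an MMTV-luciferase reporter (AR- and GR-responsive) were plated, rested 5 hr at 37C, dosed with compounds, then stimulated with 0.5 nM R1881 (final) for 16 hr; luminescence was read after ONE-Glo.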

[15] = target: Estrogen receptor (Homo sapiens) (UniProt P03372); assay: qHTS assay to identify small molecule antagonists of the estrogen receptor alpha (ER-alpha) signaling pathway using the BG1 cell line in the presence of 0.1 nM 17-beta-estradiol (AID 1259244); also: nearly all actives have a fitted effect of over 50% in size
Chain of Estrogen receptor (Homo sapiens) (P03372 whole entry, looked up): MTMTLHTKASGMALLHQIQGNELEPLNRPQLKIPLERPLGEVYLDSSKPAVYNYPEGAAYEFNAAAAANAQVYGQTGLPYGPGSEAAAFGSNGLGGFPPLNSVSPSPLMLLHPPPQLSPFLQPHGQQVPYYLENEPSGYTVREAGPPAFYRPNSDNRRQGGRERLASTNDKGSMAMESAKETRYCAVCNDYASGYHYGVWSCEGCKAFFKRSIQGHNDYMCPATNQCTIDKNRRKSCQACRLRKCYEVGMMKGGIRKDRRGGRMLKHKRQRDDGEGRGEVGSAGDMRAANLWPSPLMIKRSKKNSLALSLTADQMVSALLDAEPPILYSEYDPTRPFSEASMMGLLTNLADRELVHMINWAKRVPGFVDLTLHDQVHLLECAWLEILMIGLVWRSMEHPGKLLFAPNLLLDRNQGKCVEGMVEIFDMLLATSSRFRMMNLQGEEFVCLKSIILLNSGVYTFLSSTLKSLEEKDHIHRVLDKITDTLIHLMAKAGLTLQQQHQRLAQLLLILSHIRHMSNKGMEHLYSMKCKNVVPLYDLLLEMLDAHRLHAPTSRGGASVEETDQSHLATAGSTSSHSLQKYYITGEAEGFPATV
Summary of the method: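 VM7Luc4E2 cells (endogenous full-length ER-alpha, stable 4xERE-luciferase) were grown 5 days in phenol red-free medium with charcoal-stripped FBS, then exposed 22 h at 37C to compounds plus 0.1 nM (final) 17beta-estradiol; ONE-Glo luminescence read-out.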

[16] = qHTS assay to identify small molecule phospholipidosis (PLD) inducers (AID 1259344; active = well fitted curve in the direction sought with a large enough effect; an effect the other way counts as inactive or inconclusive)
Summary of the method: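 Fluorescent phospholipid staining (LipidTOX Red) measured by automated microscopy in fixed HepG2 cells after 24 h treatment; nuclei counterstained with Hoechst 33342; amiodarone as reference inducer.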

[17] = qHTS assay to identify small molecule HDAC inhibitors (AID 1259364); also: top concentration of the series differs between compounds; nearly all actives have a fitted effect of over 45% in size
Summary of the method: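 Wild-type HCT-116 cells were plated overnight, exposed to compounds for 2 h at 37 °C, then given HDAC-Glo class I/II luminogenic reagent for 30 min at room temperature before luminescence was read.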

[18] = qHTS assay to identify small molecule HDAC inhibitors - cell viability counter screen (AID 1259365)
Summary of the method: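 Luminescence from CellTiter-Glo, developed 30min at room temperature, reports viability of wild-type HCT-116 cells treated 2hr with compounds at 37 C and 5% CO2 after overnight plating.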

[19] = qHTS assay to identify small molecule agonists of the sonic hedgehog signaling (Shh) pathway - cell viability counter screen (AID 1259366); also: nearly all actives have a fitted effect of over 50% in size
Summary of the method: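 Cytotoxicity counter screen run in the same wells as the Shh reporter assay. NIH/3T3 cells carrying a Gli1 response element–driven luciferase were treated with DMSO-dissolved compounds for 24hr, and live-cell protease activity was measured with CellTiter-Fluor.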

[20] = qHTS assay to identify small molecule antagonists of the sonic hedgehog signaling (Shh) pathway - cell viability counter screen (AID 1259367); also: nearly all actives have a fitted effect of over 55% in size
Summary of the method: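 Using CellTiter-Fluor, viability of Gli1-Luc reporter 3T3 cells is read by fluorescence in the wells used for the Shh luciferase assay. Treatment lasts 23 hr with conditioned medium, then reagent 1 hr at 37C.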
% is scaled to controls: 0 for no effect and ±100 for the full control effect.

Cc1ncc(CSSCc2cnc(C)c(O)c2CO)c(CO)c1O
inactive: outcome [1] | Potency [2] | Potency [3] | Potency [4] | Potency [5] | outcome [6] | Potency [7] | Potency [8] | Potency [9] | Potency [10] | Potency [11] | outcome [12] | outcome [13] | Potency [14] | outcome [15] | Potency [16] | Potency [17] | outcome [18] | Potency [19] | outcome [20]

NCCNC(=O)c1ccc(Cl)cn1
inactive: outcome [1] | Potency [2] | Potency [3] | Potency [4] | Potency [5] | outcome [6] | Potency [7] | Potency [8] | Potency [9] | Potency [10] | Potency [11] | outcome [12] | outcome [13] | outcome [15] | Potency [16] | Potency [17] | outcome [18] | outcome [20]

CO[Si](CCCNCCC[Si](OC)(OC)OC)(OC)OC
inactive: outcome [1] | Potency [2] | Potency [3] | Potency [4] | Potency [5] | outcome [6] | Potency [7] | Potency [8] | Potency [9] | Potency [10] | Potency [11] | outcome [12] | outcome [13] | outcome [15] | Potency [17] | outcome [18] | Potency [19] | outcome [20]

O=C(CCOCCOCCOCCOCCC(=O)Nc1c(I)cc(I)c(C(=O)O)c1I)Nc1c(I)cc(I)c(C(=O)O)c1I
inactive: outcome [1] | Potency [2] | Potency [3] | Potency [4] | Potency [5] | outcome [6] | Potency [7] | Potency [8] | Potency [9] | Potency [10] | Potency [11] | outcome [12] | outcome [13] | Potency [14] | outcome [15] | Potency [17] | outcome [18] | Potency [19] | outcome [20]

O=[N+]([O-])c1ccc(CCO)cc1
inactive: outcome [1] | Potency [2] | Potency [3] | Potency [4] | Potency [5] | outcome [6] | Potency [7] | Potency [8] | Potency [9] | Potency [10] | Potency [11] | outcome [12] | outcome [13] | outcome [15] | Potency [17] | outcome [18] | Potency [19] | outcome [20]

CC(=O)O[C@H](CC(=O)[O-])C[N+](C)(C)C
inactive: outcome [1] | Potency [2] | Potency [3] | Potency [4] | Potency [5] | outcome [6] | Potency [7] | Potency [8] | Potency [9] | Potency [10] | Potency [11] | outcome [12] | outcome [13] | outcome [15] | Potency [17] | outcome [18] | Potency [19] | outcome [20]

CCc1cc(S(=O)(=O)O)c2cc(C(C)C)cccc1-2
inactive: outcome [1] | Potency [2] | Potency [3] | Potency [4] | Potency [5] | outcome [6] | Potency [7] | Potency [8] | Potency [9] | Potency [10] | Potency [11] | outcome [12] | outcome [13] | outcome [15] | PLD induction [16] -3.58% [at 7.66 µM] | Potency [17] | outcome [20]

COc1ccc(NC(C)=O)cc1
inactive: outcome [1] | Potency [2] | Potency [3] | Potency [4] | Potency [5] | outcome [6] | Potency [7] | Potency [8] | Potency [9] | Potency [10] | Potency [11] | outcome [12] | outcome [13] | Potency [14] | Potency [17] | outcome [18] | Potency [19] | outcome [20]

O=Cc1ccccc1[N+](=O)[O-]
inactive: outcome [1] | Potency [2] | Potency [3] | Potency [4] | Potency [5] | outcome [6] | Potency [7] | Potency [8] | Potency [9] | Potency [10] | Potency [11] | outcome [12] | outcome [13] | outcome [15] | Potency [17] | outcome [18] | Potency [19] | outcome [20]

C[C@H](O)C(=O)Nc1c(I)c(C(=O)NC(CO)CO)c(I)c(C(=O)NC(CO)CO)c1I
inactive: outcome [1] | Potency [2] | Potency [3] | Potency [4] | Potency [5] | outcome [6] | Potency [7] | Potency [8] | Potency [9] | Potency [10] | Potency [11] | outcome [12] | outcome [13] | outcome [15] | Potency [16] | outcome [20]

CC(C)(C)CC(C)(C)N
inactive: outcome [1] | Potency [2] | Potency [3] | Potency [4] | Potency [5] | outcome [6] | Potency [7] | Potency [8] | Potency [9] | Potency [10] | Potency [11] | outcome [12] | outcome [13] | outcome [15] | Potency [17] | outcome [18] | Potency [19] | outcome [20]

CC(C)(O)c1ccccc1
inactive: outcome [1] | Potency [2] | Potency [3] | Potency [4] | Potency [5] | outcome [6] | Potency [7] | Potency [8] | Potency [9] | Potency [10] | Potency [11] | outcome [12] | outcome [13] | outcome [15] | Potency [17] | outcome [18] | Potency [19] | outcome [20]

COC(=O)CCCC(=O)O
inactive: outcome [1] | Potency [2] | Potency [3] | Potency [4] | Potency [5] | outcome [6] | Potency [7] | Potency [8] | Potency [9] | Potency [10] | Potency [11] | outcome [12] | outcome [13] | outcome [15] | Potency [17] | outcome [18] | Potency [19] | outcome [20]

CC(=O)c1ccc(C)cc1
inactive: outcome [1] | Potency [2] | Potency [3] | Potency [4] | Potency [5] | outcome [6] | Potency [7] | Potency [8] | Potency [9] | Potency [10] | Potency [11] | outcome [12] | outcome [13] | outcome [15] | Potency [17] | outcome [18] | Potency [19] | outcome [20]

O=c1[nH]c(=O)n([C@H]2O[C@H](CO)[C@@H](O)[C@@H]2O)cc1/C=C\Br
inactive: outcome [1] | Potency [2] | Potency [3] | Potency [4] | Potency [5] | outcome [6] | Potency [7] | Potency [8] | Potency [9] | Potency [10] | Potency [11] | outcome [12] | outcome [13] | Potency [14] | Potency [17] | outcome [18] | Potency [19] | outcome [20]
